Experimental data taken from publication PMC7826789 (International Journal of Molecular Sciences, 2021).

What was measured:
Conditions in all cases: Compound Concentration (nM):1000
[1] = test system: EPHB2
[2] = test system: EPHB3
[3] = test system: EPHB4
[4] = test system: EPHB6
[5] = test system: ERBB2
[6] = test system: ERBB3
[7] = test system: ERBB4
[8] = test system: T1, ERK1
T1 construct: gene MAPK3

[9] = test system: T2, ERK2
T2 construct: gene MAPK1

[10] = test system: T3, ERK3
T3 construct: gene MAPK6

[11] = test system: T4, ERK4
T4 construct: gene MAPK4

[12] = test system: T5, ERK5
T5 construct: gene MAPK7

[13] = test system: T6, ERK8
T6 construct: gene MAPK15

[14] = test system: ERN1
[15] = test system: T7, FAK
T7 construct: gene PTK2

[16] = test system: FER
[17] = test system: FES
[18] = test system: FGFR1
[19] = test system: FGFR2
[20] = test system: FGFR3(G697C)
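Further: KINOMEscan scanMAX binding as percent activity remaining versus control; lower means stronger binding.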

| SMILES | Percent Control [1] [%] | Percent Control [2] [%] | Percent Control [3] [%] | Percent Control [4] [%] | Percent Control [5] [%] | Percent Control [6] [%] | Percent Control [7] [%] | Percent Control [8] [%] | Percent Control [9] [%] | Percent Control [10] [%] | Percent Control [11] [%] | Percent Control [12] [%] | Percent Control [13] [%] | Percent Control [14] [%] | Percent Control [15] [%] | Percent Control [16] [%] | Percent Control [17] [%] | Percent Control [18] [%] | Percent Control [19] [%] | Percent Control [20] [%] |
| --- | --- | --- | --- | --- | --- | --- | --- | --- | --- | --- | --- | --- | --- | --- | --- | --- | --- | --- | --- | --- |
| Cl.c1ccc(Cc2nc3ccc(Nc4ncnc5ccccc45)cc3[nH]2)cc1 [GR269666A] | 100 | 100 | 100 | 81 | 0 | 20 | 1.8 | 100 | 100 | 100 | 100 | 100 | 92 | 93 | 100 | 88 | 100 | 100 | 100 | 100 |
| NS(=O)(=O)c1ccc(Nc2ncc(-c3ccccc3)o2)cc1 [GW572399X] | 100 | 94 | 100 | 35 | 70 | 74 | 100 | 100 | 100 | 100 | 100 | 100 | 28 | 100 | 100 | 100 | 100 | 100 | 100 | 100 |
| CN(C)c1cc2c(Nc3ccc4c(cnn4Cc4ccccc4)c3)ncnc2cn1 [GW282974X] | 100 | 75 | 85 | 24 | 0 |  | 24 | 100 | 37 |  | 100 | 100 | 87 | 52 | 85 | 100 | 81 | 97 | 97 | 93 |
| COc1ccc2c(-c3ccnc(Nc4cccc(OC(F)(F)F)c4)n3)cnn2n1 [GW810372X] | 100 | 100 | 100 | 83 | 100 | 65 | 100 | 100 | 100 | 100 | 100 | 100 | 3.6 | 100 | 100 | 100 | 100 | 91 | 100 | 75 |
| COC(=O)Nc1nc2ccc(Oc3ccc(NC(=O)Nc4cc(C(F)(F)F)ccc4F)cc3)cc2s1.Cl [GW693917A] | 34 | 81 | 59 | 9.4 | 100 | 45 | 100 | 100 | 100 | 66 | 95 | 100 | 8.5 | 56 | 92 | 100 | 88 | 51 | 30 | 59 |
| NS(=O)(=O)c1ccc(N/N=C2\C(=O)Nc3ccc(C(=O)NCCc4c[nH]cn4)cc32)cc1 [GW300660X] | 100 | 100 | 100 | 37 | 57 | 86 | 100 | 100 | 100 | 100 | 100 | 100 | 18 | 82 | 100 | 100 | 100 | 100 | 100 | 100 |
| COc1cccc(-c2c[nH]c3c(N/N=C/c4ccncc4)ncnc23)c1 [GW814408X] | 100 | 100 | 100 | 2.7 | 63 | 13 | 88 | 100 | 100 | 19 | 8.3 | 100 | 2 | 100 | 100 | 100 | 100 | 100 | 100 | 100 |
| CCS(=O)(=O)c1ccc(OC)c(Nc2ncc(-c3cccc(F)c3)o2)c1 [GW621970X] | 100 | 100 | 99 | 1.6 | 88 | 53 | 100 | 100 | 100 | 100 | 100 | 100 | 100 | 100 | 100 | 100 | 100 | 25 | 22 | 7.2 |
| COc1ccc(COc2ccc(Cc3cnc(N)nc3N)cc2OC)cc1 [GW632580X] | 81 | 73 | 92 | 100 | 94 | 85 | 100 | 95 | 92 | 87 | 100 | 100 | 100 | 88 | 100 | 81 | 82 | 67 | 99 | 89 |
| Cl.O=S1CCN(Cc2ccc(-c3ccc4ncnc(Nc5ccc(OCc6ccccc6)c(F)c5)c4c3)o2)CC1 [GW576924A] | 100 | 100 | 100 | 100 | 0 | 58 | 22 | 100 | 100 | 100 | 100 | 100 | 100 | 100 | 100 | 100 | 100 | 100 | 100 | 100 |
| Cc1cc(O)cc(C)c1/C=C/c1cncc(C(N)=O)c1 [GW435821X] | 100 | 100 | 100 | 6.6 | 61 | 43 | 100 | 100 | 100 | 100 | 100 | 100 | 100 | 82 | 100 | 98 | 100 | 92 | 100 | 100 |
| NS(=O)(=O)c1ccc(N/N=C2\C(=O)Nc3ccc(Cl)cc32)cc1 [GW280670X] | 100 | 100 | 100 | 82 | 81 | 72 | 100 | 100 | 100 | 100 | 100 | 100 | 59 | 100 | 100 | 90 | 100 | 100 | 100 | 100 |
| COc1cc(C=NNc2ncnc3c2cnn3-c2ccccc2)ccc1O [GW513184X] | 93 | 100 | 100 | 3.9 | 81 | 66 | 100 | 100 | 82 | 15 | 37 | 100 | 22 | 100 | 100 | 100 | 100 | 100 | 100 | 100 |
| NS(=O)(=O)c1ccc(N/N=C2\C(=O)Nc3ccc(-c4cnco4)cc32)cc1 [GW276655] | 100 | 86 | 84 | 58 | 91 | 76 | 66 | 75 | 77 | 87 | 100 | 98 | 23 | 89 | 68 | 91 | 86 | 85 | 100 | 78 |
| CC(C)COC(=O)c1ccc2c(c1)/C(=C/Nc1ccc(S(N)(=O)=O)cc1)C(=O)N2 [GW416981X] | 100 | 100 | 100 | 100 | 26 | 81 | 50 | 100 | 100 | 100 | 100 | 100 | 1.8 | 100 | 100 | 100 | 100 | 100 | 100 | 100 |
| CCc1ccc(Oc2nccc(-c3c(-c4ccc(F)cc4)ncn3C3CCNCC3)n2)cc1 [SB-242719] | 95 | 94 | 98 | 76 | 20 | 78 | 99 | 92 | 100 | 100 | 100 | 100 | 100 | 75 | 100 | 67 | 97 | 100 | 100 | 91 |
| COc1ccc2[nH]c3c4[nH]c5ccc(OC)cc5c4c4c(c3c2c1)C(=O)NC4=O [GW296115X] | 84 | 85 | 84 | 7.3 | 100 | 85 | 59 | 85 | 76 | 84 | 74 | 69 | 58 | 93 | 85 | 58 | 86 | 100 | 88 | 100 |
| NS(=O)(=O)c1ccc(N/N=C2\C(=O)Nc3ccc(C(=O)NCc4ccncc4)cc32)cc1 [GW300657X] | 93 | 98 | 100 | 16 | 80 | 53 | 93 | 100 | 88 | 87 | 100 | 39 | 4 | 57 | 86 | 100 | 100 | 91 | 80 | 100 |
| CN(C)CCNC(=O)Nc1ccc(N(C)c2ccnc(Nc3ccc(CS(C)(=O)=O)cc3)n2)cc1.Cl [GW830900A] | 100 | 100 | 100 | 28 | 100 | 93 | 81 | 100 | 85 | 94 | 93 | 100 | 78 | 72 | 49 | 100 | 100 | 100 | 94 | 100 |
| Cl.O=C(Nc1ccc(Oc2ccc3[nH]c(NC(=O)c4ccccc4)nc3c2)cc1)Nc1cc(C(F)(F)F)ccc1F [GW709042A] | 76 | 90 | 84 | 28 | 92 | 70 | 100 | 100 | 100 | 84 | 91 | 94 | 64 | 100 | 100 | 77 | 94 | 76 | 68 | 100 |
